In all, about 5,500 compounds went through this assay and about 2,000 (36%) were called active. Not shown: some 18% with an inconclusive outcome. Rule as the data show it: active = normalized growth mostly below about 0.91 (no sharp cut-off); inconclusive = no clear call, values can overlap the other calls; inactive = mostly above about 0.92. The list shows a part of the results.
Test: chemical genetic growth profiling, strain panel (AID 1159580);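 also: tested at 20 µM; growth read once vehicle control cultures reached saturation at 30 °C; 1 = growth at the plate median or of vehicle wells; lower values mean less growth of the strain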
Details: S. cerevisiae deletion strains, growth OD
[1] = locus YAL040C, strain CLN3, stronger effect = lower value
[2] = locus YDR363W, strain ESC2, stronger effect = lower value
[3] = locus YER002W, strain NOP16, stronger effect = lower value
[4] = locus YJR075W, strain HOC1, stronger effect = lower value
[5] = locus YMR307W, strain GAS1, stronger effect = lower value
[6] = locus YNL153C, strain GIM3, stronger effect = lower value
[7] = locus YNL175C, strain NOP13, stronger effect = lower value
[8] = locus YNL197C, strain WHI3, stronger effect = lower value
[9] = locus YNL224C, strain SQS1, stronger effect = lower value
[10] = locus YOR083W, strain WHI5 (second series), stronger effect = lower value

Measured: normalized growth

COc1ccccc1OCC(O)CN1CCN(CC(=O)Nc2c(C)cccc2C)CC1 (stereo unspecified)
inactive: locus YAL013W, strain DEP1, stronger effect = lower value 0.996 | locus YAL021C, strain ccr4, stronger effect = lower value 0.991 | locus YAL026C, strain drs2, stronger effect = lower value 1.03 | locus YAL030W, strain snc1, stronger effect = lower value 1.01 | [1] 1 | locus YBL061C, strain skt5, stronger effect = lower value 1.02 | locus YBR009C, strain hhf1, stronger effect = lower value 0.986 | locus YBR023C, strain chs3, stronger effect = lower value 1.03 | locus YBR171W, strain sec66, stronger effect = lower value 1.02 | locus YBR231C, strain swc5, stronger effect = lower value 0.991 | locus YBR279W, strain paf1, stronger effect = lower value 1.02 | locus YCL011C, strain gbp2, stronger effect = lower value 1.01 | locus YCL016C, strain dcc1, stronger effect = lower value 1.04 | locus YCL061C, strain MRC1 (second series), stronger effect = lower value 1 | locus YCL061C, strain MRC1, stronger effect = lower value 0.993 | locus YCL069W, strain vba3, stronger effect = lower value 1.02 | locus YCR088W, strain abp1, stronger effect = lower value 1.02 | locus YDL005C, strain med2, stronger effect = lower value 1 | locus YDL040C, strain nat1, stronger effect = lower value 1 | locus YDR001C, strain nth1, stronger effect = lower value 1 | locus YDR069C, strain doa4, stronger effect = lower value 0.991 | locus YDR137W, strain rgp1, stronger effect = lower value 1.06 | locus YDR159W, strain sac3, stronger effect = lower value 0.912 | locus YDR195W, strain ref2 0.993 | locus YDR297W, strain sur2, stronger effect = lower value 1 | locus YDR334W, strain swr1, stronger effect = lower value 1 | locus YDR335W, strain msn5, stronger effect = lower value 1.01 | [2] 0.998 | locus YDR392W, strain spt3, stronger effect = lower value 0.942 | locus YEL003W, strain gim4, stronger effect = lower value 0.976 | locus YEL037C, strain rad23, stronger effect = lower value 1.01 | locus YEL061C, strain CIN8 (second series), stronger effect = lower value 0.997 | [3] 0.993 | locus YER015W, strain faa2, stronger effect = lower value 1.01 | locus YER016W, strain bim1, stronger effect = lower value 1.03 | locus YER111C, strain swi4, stronger effect = lower value 1.02 | locus YER155C, strain BEM2 (second series), stronger effect = lower value 0.957 | locus YFR010W, strain ubp6, stronger effect = lower value 0.97 | locus YGL167C, strain pmr1, stronger effect = lower value 0.989 | locus YGL173C, strain kem1, stronger effect = lower value 0.987 | locus YGL227W, strain vid30, stronger effect = lower value 1.02 | locus YGL240W, strain doc1, stronger effect = lower value 0.987 | locus YGL253W, strain hxk2, stronger effect = lower value 1.06 | locus YHR013C, strain ard1, stronger effect = lower value 1.03 | locus YHR027C, strain rpn1, stronger effect = lower value 0.988 | locus YHR030C, strain SLT2, stronger effect = lower value 1.06 | locus YHR079C, strain IRE1, stronger effect = lower value 1.05 | locus YHR142W, strain chs7, stronger effect = lower value 1.02 | locus YJL092W, strain hpr5, stronger effect = lower value 1 | locus YJL095W, strain BCK1 (second series), stronger effect = lower value 1.02 | locus YJL095W, strain BCK1, stronger effect = lower value 1.02 | locus YJL115W, strain asf1, stronger effect = lower value 1 | locus YJL129C, strain trk1, stronger effect = lower value 1.03 | locus YJL154C, strain vps35, stronger effect = lower value 1 | locus YJL164C, strain tpk1, stronger effect = lower value 0.979 | locus YJL166W, strain qcr8, stronger effect = lower value 0.997 | locus YJR066W, strain TOR1, stronger effect = lower value 0.977 | [4] 1 | locus YKL160W, strain elf1, stronger effect = lower value 1.01 | locus YKR026C, strain gcn3, stronger effect = lower value 1 | locus YKR091W, strain srl3, stronger effect = lower value 1 | locus YLL001W, strain dnm1, stronger effect = lower value 0.964 | locus YLL026W, stronger effect = lower value 1.01 | locus YLL041C, strain sdh2, stronger effect = lower value 1.02 | locus YLR027C, strain aat2, stronger effect = lower value 1 | locus YLR113W, strain HOG1, stronger effect = lower value 0.982 | locus YLR221C, strain rsa3, stronger effect = lower value 0.972 | locus YLR258W, strain gsy2, stronger effect = lower value 1.03 | locus YLR262C, strain YPT6 (second series), stronger effect = lower value 1.02 | locus YLR320W, strain mms22, stronger effect = lower value 0.937 | locus YLR342W, strain FKS1, stronger effect = lower value 1.02 | locus YLR357W, strain rsc2, stronger effect = lower value 0.99 | locus YLR370C, strain arc18, stronger effect = lower value 1.01 | locus YLR384C, strain iki3, stronger effect = lower value 0.997 | locus YML120C, strain ndi1, stronger effect = lower value 0.976 | locus YMR058W, strain fet3, stronger effect = lower value 1.01 | locus YMR125W, strain sto1, stronger effect = lower value 1.01 | locus YMR129W, stronger effect = lower value 0.988 | locus YMR205C, strain PFK2, stronger effect = lower value 1 | locus YMR231W, strain pep5, stronger effect = lower value 1 | [5] 1.02 | locus YNL071W, strain lat1, stronger effect = lower value 1 | [6] 1.06 | [7] 1.01 | locus YNL183C, strain NPR1, stronger effect = lower value 0.963 | [8] 1.01 | locus YNL209W, strain ssb2, stronger effect = lower value 1.02 | [9] 1.01 | locus YNL248C, strain rpa49, stronger effect = lower value 1.07 | locus YNL322C, strain KRE1 (second series), stronger effect = lower value 1.02 | locus YNR049C, strain mso1, stronger effect = lower value 1 | locus YOR001W, strain rrp6, stronger effect = lower value 0.924 | locus YOR070C, strain gyp1, stronger effect = lower value 1.01 | locus YOR080W, strain dia2, stronger effect = lower value 1.01 | [10] 1.02 | locus YOR083W, strain WHI5, stronger effect = lower value 0.974 | locus YOR106W, strain vam3, stronger effect = lower value 1.04 | locus YOR231W, strain MKK1, stronger effect = lower value 1.01 | locus YOR265W, strain rbl2, stronger effect = lower value 0.98 | locus YOR270C, strain vph1, stronger effect = lower value 0.991 | locus YOR290C, strain snf2, stronger effect = lower value 1.06 | locus YPL051W, strain arl3, stronger effect = lower value 1.04 | locus YPL078C, strain atp4, stronger effect = lower value 1.07 | locus YPL106C, strain sse1, stronger effect = lower value 1.1 | locus YPL240C, strain hsp82, stronger effect = lower value 1 | locus YPL241C, strain CIN2, stronger effect = lower value 1.01 | locus YPL256C, strain CLN2, stronger effect = lower value 1.05

N.N.N.N.N.N.N.N.N.N.N.N.N.N.O.O.[Ru+4].[Ru+5].[Ru+5]
inactive: locus YMR263W, strain SAP30, stronger effect = lower value 0.993
active: [1] 0.206 | [2] 0.323 | [3] 0.155 | locus YGR078C, strain PAC10, stronger effect = lower value 0.158 | locus YGR229C, strain SMI1, stronger effect = lower value 0.151 | [4] 0.115 | [5] 0.218 | locus YNL128W, strain TEP1, stronger effect = lower value 0.194 | [6] 0.193 | [7] 0.175 | [8] 0.154 | [9] 0.173 | [10] 0.167
